Among the test systems are HCT-15 colon; HT29 colon; SNB-75 CNS; SNB-19 CNS; U251 CNS; PC-3 prostate; SK-MEL-5 melanoma; UACC-62 melanoma; LOX IMVI melanoma; SK-MEL-28 melanoma; SK-MEL-2 melanoma; SN12C renal; UO-31 renal; TK-10 renal; ACHN renal; A498 renal; CCRF-CEM leukemia; MOLT-4 leukemia; CAKI-1 renal.
What all share (experiment): NCI-60 one-dose screen, 48 h (100 = growth as untreated, 0 = no growth, -100 = all killed)
Conditions in all cases: 10 µM unless noted

About 83,000 compounds went through this panel and 20% of them were active in at least one assay; those are over-represented in the sample as a whole.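 Results are percent growth after 48 hours of single-concentration exposure. 100 means growth as in untreated cells, lower positive values show inhibition; negative values down to -100 show cell death.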 Values without a mark were called inactive. Calls of active or inactive are those of the source. The calls were made as follows: active = growth percent below 10; inactive = the rest.

Regarding `COc1ccc(C(=O)c2cc(OC)c(OC)c(OC)c2)cc1/C=C/C(=O)c1ccc(OC)c(OC)c1`, the growth with HCT-15 colon was 12.8%; in the assay with HT29 colon, 9.61% (active); in the assay on SNB-75 CNS it was 22.9%; in the assay on SNB-19 CNS, 33.2%; in the assay on U251 CNS it was 25.5%; in the assay with PC-3 prostate, 33.9%. For the same compound, the growth was 21.5% in the assay with SK-MEL-5 melanoma; 24.8% with UACC-62 melanoma; 10.9% with LOX IMVI melanoma; 21.8% in the assay with SK-MEL-28 melanoma; 20.9% in the assay with SK-MEL-2 melanoma; 42.3% in the assay with SN12C renal. The growth in the assay with UO-31 renal is 26.3%; in the assay on TK-10 renal it was 63.8%; in the assay with ACHN renal, 20.4%; with A498 renal, 74.1%; with CCRF-CEM leukemia it was 6.83% (active); in the assay on MOLT-4 leukemia it was 12.8%.

As to `COc1ccc(C(=O)c2cc(OC)c(OC)c(OC)c2)cc1/C=C/C(=O)c1ccc2c(c1)OCO2`, the growth is -22.6% (active) with HCT-15 colon; -27.2% (active) in the assay with HT29 colon; 28.2% in the assay on SNB-75 CNS; 11.8% in the assay with SNB-19 CNS; -19.1% (active) in the assay with U251 CNS; 24% with PC-3 prostate. Moreover, the growth with SK-MEL-5 melanoma is 8.97% (active); with UACC-62 melanoma it was -63.5% (active); with LOX IMVI melanoma it was -36.5% (active); in the assay with SK-MEL-28 melanoma it was -57% (active); in the assay on SK-MEL-2 melanoma it was 22.2%; in the assay with SN12C renal it was 23.8%. Moreover, the growth in the assay on UO-31 renal is -9.84% (active); in the assay with TK-10 renal, 44.6%; in the assay with ACHN renal, -76.4% (active); with A498 renal it was 71.9%; in the assay with CCRF-CEM leukemia, -9.53% (active); in the assay with MOLT-4 leukemia it was 2.27% (active).

Take `CC(C)C[C@H](NC(=O)[C@@H](Cc1ccccc1)n1ccc(Nc2ccccc2)cc1=O)B(O)O`: the growth was 28.9% with HCT-15 colon; -14.1% (active) with HT29 colon; -18.6% (active) in the assay with SNB-75 CNS; 18.1% with SNB-19 CNS; 5.67% (active) with U251 CNS; 21.1% in the assay with PC-3 prostate. Moreover, the growth in the assay with SK-MEL-5 melanoma was -68.2% (active); in the assay with UACC-62 melanoma, -77.1% (active); with LOX IMVI melanoma, -66.7% (active); in the assay with SK-MEL-28 melanoma, 21.7%; with SK-MEL-2 melanoma, -14.9% (active); in the assay with SN12C renal it was -25.1% (active). Moreover, the growth was -44% (active) in the assay on UO-31 renal; -0.144% (active) in the assay on TK-10 renal; 20.9% in the assay on ACHN renal; -47.3% (active) in the assay on A498 renal; -5.5% (active) in the assay on CCRF-CEM leukemia; -8.47% (active) in the assay on MOLT-4 leukemia.

With `Nc1c(C(=O)Nc2ccccc2)sc2nc3c(cc12)CCCCC3`, the growth with HCT-15 colon is 20.1%; in the assay on HT29 colon it was -15.5% (active); in the assay on SNB-75 CNS it was -6.57% (active); in the assay on SNB-19 CNS, 22.1%; with U251 CNS, 13.8%; with PC-3 prostate, 9.02% (active). Moreover, the growth in the assay with SK-MEL-5 melanoma is 11.3%; in the assay on UACC-62 melanoma it was 5.45% (active); in the assay with LOX IMVI melanoma, 22.1%; with SK-MEL-28 melanoma it was 36.6%; in the assay with SK-MEL-2 melanoma it was 12.6%; with SN12C renal, 45.3%. For the same compound, the growth was 21.5% in the assay on UO-31 renal; 21.6% in the assay with TK-10 renal; 30.3% in the assay with ACHN renal; -5.02% (active) in the assay on A498 renal; 29.2% with MOLT-4 leukemia.

Take `COc1cccc(-c2nc3sccn3c2-c2ccnc(NCCNS(=O)(=O)c3ccccc3)n2)c1`: the growth is 42.9% in the assay on HCT-15 colon; 34% in the assay on HT29 colon; 79.8% in the assay with SNB-75 CNS; 97.3% with SNB-19 CNS; 71.9% with U251 CNS; 69.2% with PC-3 prostate. The growth is 28.2% in the assay on SK-MEL-5 melanoma; 32.5% in the assay with UACC-62 melanoma; 48% in the assay on LOX IMVI melanoma; 66.4% with SK-MEL-28 melanoma; 77.1% with SK-MEL-2 melanoma; 67.9% with SN12C renal. The growth with UO-31 renal is 37.7%; in the assay with TK-10 renal it was 83%; with ACHN renal, 44.3%; with CAKI-1 renal it was 53.1%; in the assay with CCRF-CEM leukemia, 42.6%; in the assay with MOLT-4 leukemia it was 43.2%.

For the compound `COc1ccc(C(=O)/C=C/c2cccc([N+](=O)[O-])c2)c(OC)c1`, the growth in the assay with HCT-15 colon was -47.2% (active); with HT29 colon, -3.14% (active); in the assay on SNB-75 CNS, 35.2%; with SNB-19 CNS, 17%; in the assay with U251 CNS it was -16.2% (active); with PC-3 prostate, 33.3%. In addition, the growth with SK-MEL-5 melanoma is 41.4%; with UACC-62 melanoma it was 31.5%; in the assay with LOX IMVI melanoma it was -73.3% (active); with SK-MEL-28 melanoma it was 69.4%; with SK-MEL-2 melanoma it was 72.4%; in the assay with SN12C renal it was 8.76% (active). For the same compound, the growth with UO-31 renal was -13% (active); in the assay with TK-10 renal, 50%; with ACHN renal it was -43.5% (active); in the assay with CAKI-1 renal it was 24.8%; with CCRF-CEM leukemia, 5.85% (active); in the assay with MOLT-4 leukemia, 7.24% (active).

In the case of `O=c1[nH]c2ccccc2cc1-c1nnc(Cc2ccccc2)o1`, the growth in the assay with HCT-15 colon is 49%; in the assay with HT29 colon it was 57.9%; in the assay on SNB-75 CNS, 69.3%; with SNB-19 CNS, 86%; with U251 CNS it was 72.4%; in the assay with PC-3 prostate, 65.5%. For the same compound, the growth is 56.8% in the assay with SK-MEL-5 melanoma; 47.9% with UACC-62 melanoma; 35% in the assay on LOX IMVI melanoma; 101% in the assay on SK-MEL-28 melanoma; 78.4% in the assay with SK-MEL-2 melanoma; 74% in the assay on SN12C renal. For the same compound, the growth in the assay on UO-31 renal was 40%; with TK-10 renal, 112%; with ACHN renal, 65.9%; in the assay on CCRF-CEM leukemia, 19%; in the assay with MOLT-4 leukemia, 57.1%.

Consider `CC(C)C[C@H](NC(=O)Cn1ccc(NCc2ccccc2)cc1=O)B(O)O`, for which the growth in the assay on HCT-15 colon was 23.5%; with HT29 colon, -15.2% (active); with SNB-75 CNS it was 56.9%; in the assay with SNB-19 CNS, 42.2%; in the assay on U251 CNS, 44.6%; with PC-3 prostate, 49.2%. The growth with SK-MEL-5 melanoma was -9.84% (active); in the assay with UACC-62 melanoma it was 4% (active); with LOX IMVI melanoma it was -65.5% (active); with SK-MEL-28 melanoma it was 27.4%; with SK-MEL-2 melanoma, -6.74% (active); in the assay on SN12C renal, 31.2%. Besides, the growth was -40.5% (active) in the assay with UO-31 renal; -10.7% (active) with TK-10 renal; 9.74% (active) in the assay with ACHN renal; -20.9% (active) with A498 renal; 2.78% (active) with CCRF-CEM leukemia; -10.3% (active) in the assay on MOLT-4 leukemia.

For `Cc1ccc(Oc2nc3ccccc3cc2-c2nnc(Cn3c(COc4ccccc4)nc4ccccc43)o2)cc1`, the growth is 17.5% with HCT-15 colon; 4.53% (active) with HT29 colon; 54.9% with SNB-75 CNS; 52.4% in the assay on SNB-19 CNS; 43% with U251 CNS; 46.2% in the assay with PC-3 prostate. Also, the growth was 80.5% with SK-MEL-5 melanoma; 50.8% with UACC-62 melanoma; 19.6% with LOX IMVI melanoma; 90.9% in the assay with SK-MEL-28 melanoma; 89.8% in the assay with SK-MEL-2 melanoma; 29.4% in the assay with SN12C renal. Also, the growth was 8.45% (active) with UO-31 renal; 77.1% with TK-10 renal; 49.9% with ACHN renal; 54.1% in the assay on A498 renal; 0.728% (active) with CCRF-CEM leukemia; -13.8% (active) in the assay on MOLT-4 leukemia.

Take `CCCCC(N)(C(=O)O)C1CCCC1` (stereo unspecified): the growth with HCT-15 colon was 96.2%; with HT29 colon it was 100%; with SNB-75 CNS, 93.5%; in the assay with SNB-19 CNS, 99.9%; in the assay with U251 CNS, 91%; in the assay with PC-3 prostate, 92.2%. For the same compound, the growth in the assay with SK-MEL-5 melanoma was 105%; with UACC-62 melanoma, 97.4%; in the assay with LOX IMVI melanoma it was 99.4%; in the assay on SK-MEL-28 melanoma it was 94.8%; with SK-MEL-2 melanoma it was 117%; in the assay on SN12C renal, 96.1%. The growth in the assay on UO-31 renal is 90.9%; with TK-10 renal it was 104%; with ACHN renal, 96.9%; in the assay on CAKI-1 renal it was 93%; in the assay on CCRF-CEM leukemia, 97.9%; in the assay with MOLT-4 leukemia, 123%.

Regarding `COc1ccc2c(c1)C=CC(C#N)N2C(=O)c1ccccc1` (stereo unspecified), the growth in the assay with HCT-15 colon is 9.74% (active); in the assay with HT29 colon, 5.77% (active); in the assay with SNB-75 CNS it was -14.7% (active); in the assay on SNB-19 CNS, 43.8%; with U251 CNS, 28.6%; in the assay with PC-3 prostate it was 19%. For the same compound, the growth is -6.27% (active) in the assay with SK-MEL-5 melanoma; 26.3% with UACC-62 melanoma; 20% in the assay on LOX IMVI melanoma; 58.9% in the assay with SK-MEL-28 melanoma; 67.4% in the assay with SK-MEL-2 melanoma; 38.4% in the assay with SN12C renal. Besides, the growth is 53% with UO-31 renal; 70.9% with TK-10 renal; 33.9% with ACHN renal; 23.6% with CAKI-1 renal; 15.2% in the assay with CCRF-CEM leukemia; 11.9% with MOLT-4 leukemia.
